Experimental data from the supplement of paper PMC12350171.
Where a name gives a salt, the structure may show the parent alone.

Each compound was assayed on Haemophilus parainfluenzae (assay: growth AUC normalised to DMSO control (fraction of control); higher = less growth inhibition, active = hit call of the paper). Settings: 20 µM;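 active = AUC significantly below DMSO controls by Student t-fit with adjusted P under 0.01; inactive = not significantly reduced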.
Summary of the method: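 Pathogens passaged twice anaerobically were inoculated at a starting OD578 of 0.01 into pre-reduced mGAM plates with drug at 20 μM and 1% DMSO, sealed with breathable membranes. Haemophilus parainfluenzae medium was supplemented with hemin and NAD. OD578 was read hourly for 24 h, with three biological replicates. Growth-curve AUC was computed by the trapezoidal rule up to the exponential-to-stationary transition and normalised to DMSO controls on the same plate.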
For `CCC(=O)OCC(=O)[C@@]1(OC(=O)CC)[C@H](C)C[C@H]2[C@H]3[C@H]([C@@H](O)C[C@@]21C)[C@@]1(C)C=CC(=O)C=C1C[C@H]3Cl` [Alclometasone dipropionate], the “growth AUC normalised to DMSO control” value was 1.02 (inactive). With `NC(=O)NC1NC(=O)NC1=O` (centres undefined) [Allantoin] the “growth AUC normalised to DMSO control” value was 0.974 (inactive). `CC(C)C(=O)c1c(C(C)C)nn2ccccc12` [Ibudilast] was tested, and the “growth AUC normalised to DMSO control” value was 0.811 (inactive). For `CC(=O)Oc1ccc(C(c2ccc(OC(C)=O)cc2)c2ccccn2)cc1` [Bisacodyl], the “growth AUC normalised to DMSO control” value was 1.03 (inactive). For `CC[N+](C)(C)Cc1ccccc1Br` [Bretylium tosylate], the “growth AUC normalised to DMSO control” value was 1.02 (inactive). In the case of `CCN(CC)CCOC(=O)c1ccc(N)cc1` [Procaine hydrochloride], the “growth AUC normalised to DMSO control” value is reported as 1 (inactive). In the case of `Cc1cccc(CN2CCN(C(c3ccccc3)c3ccc(Cl)cc3)CC2)c1` (centres undefined) [Meclozine dihydrochloride], the “growth AUC normalised to DMSO control” value is reported as 0.948 (inactive). In the case of `CCCCCCC[N+](CC)(CC)CCCCc1ccc(Cl)cc1` [Clofilium tosylate], the “growth AUC normalised to DMSO control” value is reported as 1.01 (inactive). `COc1ccc2cc([C@H](C)C(=O)O)ccc2c1` [(S)-Naproxen] was tested, and the “growth AUC normalised to DMSO control” value was 1 (inactive). With `Nc1ccc(O)c(C(=O)O)c1` [Mesalamine] the “growth AUC normalised to DMSO control” value was 1.05 (inactive). For `CC(C)Cc1ccc([C@H](C)C(=O)O)cc1` [(S,+) Ibuprofen], the “growth AUC normalised to DMSO control” value was 0.941 (inactive). For `O=P(O)(O)C(Cl)(Cl)P(=O)(O)O` [Clodronate disodium], the “growth AUC normalised to DMSO control” value was 0.965 (inactive). `Cc1cc(-c2ccccc2)nnc1NCCN1CCOCC1` [Minaprine dihydrochloride] was tested, and the “growth AUC normalised to DMSO control” value was 0.991 (inactive). In the case of `CC1(C)S[C@@H]2[C@H](NC(=O)Cc3ccccc3)C(=O)N2[C@H]1C(=O)O` [Benzylpenicillin sodium], the “growth AUC normalised to DMSO control” value is reported as 0.0512 (active). `O=C(O)c1ccccc1Nc1cccc(C(F)(F)F)c1` [Flufenamic acid] was tested, and the “growth AUC normalised to DMSO control” value was 0.932 (inactive). In the case of `CN(Cc1cc(Br)cc(Br)c1N)C1CCCCC1` [Bromhexine hydrochloride], the “growth AUC normalised to DMSO control” value is reported as 1.04 (inactive). `CO[C@H]1/C=C/O[C@@]2(C)Oc3c(C)c(O)c4c(O)c(c5c(nc6cc(C)ccn65)c4c3C2=O)NC(=O)/C(C)=C\C=C\[C@H](C)[C@H](O)[C@@H](C)[C@@H](O)[C@@H](C)[C@H](OC(C)=O)[C@@H]1C` [Rifaximin] was tested, and the “growth AUC normalised to DMSO control” value was 0.026 (active). In the case of `CC1c2cccc(O)c2C(O)=C2C(=O)C3(O)C(O)=C(C(N)=O)C(=O)C(N(C)C)C3C(O)C21` (centres undefined) [Doxycycline hydrochloride], the “growth AUC normalised to DMSO control” value is reported as 0.0238 (active). With `Nc1nc(N)c2nc(-c3ccccc3)c(N)nc2n1` [Triamterene] the “growth AUC normalised to DMSO control” value was 0.935 (inactive). With `CCCNC(C)(C)COC(=O)c1ccccc1` [Meprylcaine hydrochloride] the “growth AUC normalised to DMSO control” value was 1.03 (inactive). `CC[C@H]1OC(=O)[C@H](C)[C@@H](O[C@H]2C[C@@](C)(OC)[C@@H](O)[C@H](C)O2)[C@H](C)[C@@H](O[C@@H]2O[C@H](C)C[C@H](N(C)C)[C@H]2O)[C@](C)(O)C[C@@H](C)C(=O)[C@H](C)[C@@H](O)[C@]1(C)O` [Erythromycin] was tested, and the “growth AUC normalised to DMSO control” value was 0.028 (active). `CCN(CC)CCNC(=O)COc1ccc(OC)cc1` [Mefexamide hydrochloride] was tested, and the “growth AUC normalised to DMSO control” value was 0.985 (inactive). In the case of `COc1cc(Cc2cnc(N)nc2N)cc(OC)c1OC` [Trimethoprim], the “growth AUC normalised to DMSO control” value is reported as 0.0255 (active). With `CN(C(=O)C(Cl)Cl)c1ccc(OC(=O)c2ccco2)cc1` [Diloxanide furoate] the “growth AUC normalised to DMSO control” value was 0.954 (inactive). In the case of `CNC1(C)C2CCC(C2)C1(C)C` (centres undefined) [Mecamylamine hydrochloride], the “growth AUC normalised to DMSO control” value is reported as 0.988 (inactive). With `NS(=O)(=O)c1cc(C2(O)NC(=O)c3ccccc32)ccc1Cl` (centres undefined) [Chlorthalidone] the “growth AUC normalised to DMSO control” value was 1.01 (inactive). `CCCCOC(=O)c1ccc(N)cc1` [Butamben] was tested, and the “growth AUC normalised to DMSO control” value was 1 (inactive). `CC(C)(C)NC[C@H](O)COc1nsnc1N1CCOCC1` [Timolol maleate salt] was tested, and the “growth AUC normalised to DMSO control” value was 1.02 (inactive). For `CCCCC(=O)O[C@H]1CC[C@H]2[C@@H]3CCc4cc(O)ccc4[C@H]3CC[C@]12C` [Estradiol Valerate], the “growth AUC normalised to DMSO control” value was 1.06 (inactive). For `CCc1c(C)[nH]c2c1C(=O)C(CN1CCOCC1)CC2` (centres undefined) [Molindone hydrochloride], the “growth AUC normalised to DMSO control” value was 1.01 (inactive). For `CNC[C@H](O)[C@@H](O)[C@H](O)[C@H](O)CO` [Meglumine], the “growth AUC normalised to DMSO control” value was 1.05 (inactive). With `O=C(O)CCc1nc(-c2ccccc2)c(-c2ccccc2)o1` [Oxaprozin] the “growth AUC normalised to DMSO control” value was 1.08 (inactive). With `CCC(=O)O[C@@H](O[P@](=O)(CCCCc1ccccc1)CC(=O)N1C[C@H](C2CCCCC2)C[C@H]1C(=O)O)C(C)C` [Fosinopril] the “growth AUC normalised to DMSO control” value was 1.02 (inactive). `Nc1ccc(S(=O)(=O)Nc2ccccn2)cc1` [Sulfapyridine] was tested, and the “growth AUC normalised to DMSO control” value was 0.976 (inactive). For `CC(=O)/N=c1/sc(S(N)(=O)=O)nn1C` [Methazolamide], the “growth AUC normalised to DMSO control” value was 1 (inactive). In the case of `CN1[C@@H]2CC[C@H]1C[C@@H](OC(c1ccccc1)c1ccccc1)C2` [Benztropine mesylate], the “growth AUC normalised to DMSO control” value is reported as 1 (inactive). In the case of `C[C@]12CC[C@H]3C(=CCc4cc(O)ccc43)[C@@H]1CCC2=O` [Equilin], the “growth AUC normalised to DMSO control” value is reported as 1.02 (inactive). `CC(=O)O[C@@]12CO[C@@H]1C[C@H](O)[C@@]1(C)C(=O)[C@H](O)C3=C(C)[C@@H](OC(=O)[C@H](O)[C@@H](NC(=O)OC(C)(C)C)c4ccccc4)C[C@@](O)([C@@H](OC(=O)c4ccccc4)[C@H]21)C3(C)C` [Docetaxel] was tested, and the “growth AUC normalised to DMSO control” value was 1.05 (inactive). `C=C1/C(=C\C=C2/CCC[C@]3(C)[C@@H]([C@H](C)/C=C/[C@@H](O)C4CC4)CC[C@@H]23)C[C@@H](O)C[C@@H]1O` [Calcipotriene] was tested, and the “growth AUC normalised to DMSO control” value was 0.836 (inactive).
